SMILES strings stand for the structures. The whole screen tested about 310,000 compounds, of which about 14,000 (4.5%) showed an effect of 50% or more. The effect is printed as a negative number. For the sample, strong results were picked, then their nearest neighbours and some compounds at random.
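Further: peak tail current of the secondary pulse compared with the same well before compound.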

The target of this assay is human ether-à-go-go-related gene (hERG) potassium channel (human, UniProt Q12809). The assay is described as follows: primary screen, population patch clamp on CHO cells stably expressing hERG; higher = less effect of the substance.
Chain of human ether-à-go-go-related gene (hERG) potassium channel (Q12809 whole entry, looked up): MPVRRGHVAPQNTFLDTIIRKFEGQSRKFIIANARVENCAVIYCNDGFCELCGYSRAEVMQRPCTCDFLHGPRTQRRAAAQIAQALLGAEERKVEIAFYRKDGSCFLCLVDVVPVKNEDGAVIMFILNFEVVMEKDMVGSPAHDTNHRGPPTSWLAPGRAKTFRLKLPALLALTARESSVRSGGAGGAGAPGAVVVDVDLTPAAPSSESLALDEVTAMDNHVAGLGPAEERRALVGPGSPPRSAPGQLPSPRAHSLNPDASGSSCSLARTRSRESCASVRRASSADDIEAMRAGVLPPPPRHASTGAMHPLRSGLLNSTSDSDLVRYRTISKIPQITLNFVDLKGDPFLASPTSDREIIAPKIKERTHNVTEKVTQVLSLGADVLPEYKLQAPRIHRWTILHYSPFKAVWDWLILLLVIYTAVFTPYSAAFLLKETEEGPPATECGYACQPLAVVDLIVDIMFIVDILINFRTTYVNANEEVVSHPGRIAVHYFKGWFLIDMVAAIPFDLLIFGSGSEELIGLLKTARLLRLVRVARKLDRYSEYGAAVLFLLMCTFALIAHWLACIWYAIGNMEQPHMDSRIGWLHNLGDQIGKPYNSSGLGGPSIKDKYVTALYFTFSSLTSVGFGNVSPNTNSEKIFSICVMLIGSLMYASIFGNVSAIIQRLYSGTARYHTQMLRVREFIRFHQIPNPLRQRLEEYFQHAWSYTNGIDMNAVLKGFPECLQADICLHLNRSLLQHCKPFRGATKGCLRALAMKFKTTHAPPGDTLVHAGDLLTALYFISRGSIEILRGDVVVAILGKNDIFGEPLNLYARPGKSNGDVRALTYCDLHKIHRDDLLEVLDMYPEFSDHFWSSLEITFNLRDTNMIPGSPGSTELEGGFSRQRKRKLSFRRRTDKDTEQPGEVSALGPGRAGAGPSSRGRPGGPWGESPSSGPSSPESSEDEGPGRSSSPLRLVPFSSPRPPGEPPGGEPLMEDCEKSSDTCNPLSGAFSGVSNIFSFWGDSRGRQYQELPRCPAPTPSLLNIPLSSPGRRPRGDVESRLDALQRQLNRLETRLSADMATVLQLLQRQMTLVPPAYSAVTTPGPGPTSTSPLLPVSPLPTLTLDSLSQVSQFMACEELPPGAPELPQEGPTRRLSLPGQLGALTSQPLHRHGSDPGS
`Cc1ccc(COC(=O)c2cc(S(=O)(=O)N3CCCCC3)ccc2N2CCOCC2)cc1`: the “hERG current change (%, negative = inhibition) at 10uM” value amounted to -13.9%.

`O=C(C1CCN(S(=O)(=O)c2cccnc2)CC1)N1CCN(c2ccc(Cl)cc2)CC1`: the “hERG current change (%, negative = inhibition) at 10uM” value is on record as -56.2%. Consider `O=[N+]([O-])c1ccc(N2CCCCCC2)c2ncccc12`, for which the “hERG current change (%, negative = inhibition) at 10uM” value was found to be 5.54%.

As to `Cc1cc(-c2nn(-c3ccccc3F)cc2CN2CCN(c3ccncc3)CC2)c(C)s1`, the “hERG current change (%, negative = inhibition) at 10uM” value is listed as -94.3%. Next, `COc1cccc(N2CC(C(=O)Nc3nnc(SCC(=O)N4CCOCC4)s3)CC2=O)c1` (stereo not drawn): 18.1%. As for `COc1ccc(C)cc1NC(=O)CCN1CCN(c2ccccc2F)CC1.Cl`, the figure is -19.9%; as for `Cn1c(Br)nc2c1c(=O)n(CC(O)COc1ccccc1)c(=O)n2C` (stereo not drawn), -1.54%; as for `COC(=O)c1cc(=O)nc2scc(C)n12`, -23.1%.

`CCCOc1ccc(N2C(=O)CC(NCCc3ccc(S(N)(=O)=O)cc3)C2=O)cc1` (stereo not drawn): the “hERG current change (%, negative = inhibition) at 10uM” value stood at -5.4%.

As to `O=C(NCc1cccnc1)C(=O)NCC1CCCO1` (stereo not drawn), the “hERG current change (%, negative = inhibition) at 10uM” value is listed as 21.5%. Next, `Cc1ccccc1CN1CCN(C(=O)c2ccco2)CC1.O=C(O)C(=O)O`: 7.41%; `Cc1ccc2cc(CN(CCCN(C)C)C(=O)NCc3ccccc3)c(=O)[nH]c2c1C`: -34.1%. Next, `COc1ccc(N2C(=O)CC(N3CCN(c4ccc(Cl)cc4)CC3)C2=O)cc1` (stereo not drawn): -4.94%; `Cc1cc(C(=O)O[C@H]2[C@H](Cc3ccccc3)NS(=O)(=O)[C@H]3C[C@@H]4C=C[C@]23O4)ccc1[N+](=O)[O-]`: -1.67%; `Cc1cc(C)c(C(=O)CN2C(=O)NC3(CCC(C)CC3)C2=O)cc1C` (stereo not drawn): 11.1%.

For `N#Cc1cccc(C(=O)Nc2cccc(S(=O)(=O)N3CCCC3)c2)c1`, the “hERG current change (%, negative = inhibition) at 10uM” value is given as 2.83%. Next, `CCN1CC(CN(C)Cc2nc(-c3ccc(OC)c4ccccc34)oc2C)CC1=O` (stereo not drawn): -37.2%. Next, `CC1Cc2ccccc2N1S(=O)(=O)c1cccc(C(=O)NCCCO)c1` (stereo not drawn): -27.9%; `COc1ccc(C(=O)N2CCN(C3CCCCC3)CC2)c(OC)c1`: -73.6%; `CCN1CCCC(OC(=O)C(c2ccccc2)c2ccccc2)C1.Cl` (stereo not drawn): -66.1%.

Take `CCN(CC(=O)NCc1ccc(Cl)cc1)C(=O)CCOc1ccc(C)cc1`: the “hERG current change (%, negative = inhibition) at 10uM” value is given as -82.6%. As for `O=C(NC(=S)Nc1ccc(-c2ccc(CO)o2)cc1)c1cccs1`, the figure is 21%; as for `O=C(CCCN1C(=O)/C(=C\c2cccs2)SC1=S)Nc1cccc(C(=O)O)c1`, 9.57%. Next, `CN(C(=O)COC(=O)c1ccc2c(c1)NC(=O)CS2)C1CCS(=O)(=O)C1` (stereo not drawn): 31.3%. Turning to `CCC(C)(C)n1nnnc1CN1CCC(n2c(C)nc3cc(C(F)(F)F)ccc32)CC1`, the “hERG current change (%, negative = inhibition) at 10uM” value was -5.5%. Turning to `O=C(c1ccc(Br)o1)N1CCN(c2ccccc2F)CC1`, the “hERG current change (%, negative = inhibition) at 10uM” value came out at -4.94%. As for `O=C(Nc1cccc(Cl)c1)C1CCN(C(=O)c2cccs2)CC1`, the figure is -16.8%; as for `CCOc1cc(/C=C/c2nc3ccccc3c(=O)[nH]2)ccc1O`, 13.4%. As for `C=CCN(CC(O)c1cccc([N+](=O)[O-])c1)C(C)CCc1ccccc1.Cl` (stereo not drawn), the figure is -36.4%; as for `O=C(c1ccc(OC2CCN(Cc3cccc(F)c3)CC2)cc1)N1CCCCC1`, -23.4%; as for `CC(=O)c1ccc(S(=O)(=O)N2CCC(Oc3ccc(-n4cnnn4)cc3)CC2)cc1`, 21.9%. Next, `Cc1ccc(NCc2nnc(SCC(=O)c3ccccc3)n2Cc2ccco2)c(C)c1`: -7.53%.

On to `Cc1cnc(NC(=O)CSc2nc3ccccc3c(=O)[nH]2)s1`, for which the “hERG current change (%, negative = inhibition) at 10uM” value was -7.72%. For `COc1ccccc1C(=O)NCC(=O)NC(C)c1ccc(-n2ccnc2)cc1` (stereo not drawn), the “hERG current change (%, negative = inhibition) at 10uM” value was -66.4%. Next, `O=C(NCC1CCCN(C(=O)c2cccnc2)C1)c1ccc(-c2ccccc2)cc1` (stereo not drawn): -26.8%; `CCN(CC)CCN1C(=O)c2ccccc2NC1c1ccc(F)cc1` (stereo not drawn): -64.3%. Consider `COc1ccc(NC(=O)CSc2nnc(-c3ccccc3C)n2N)cc1`, for which the “hERG current change (%, negative = inhibition) at 10uM” value is on record as 31.2%. As to `CC(=O)N1N=C(c2ccccc2)CC1c1ccc2c(c1)OCO2` (stereo not drawn), the “hERG current change (%, negative = inhibition) at 10uM” value was 1.98%. As for `Cl.OC(COc1cccc2ccccc12)CN1CCN(c2ccccn2)CC1` (stereo not drawn), the “hERG current change (%, negative = inhibition) at 10uM” value is -49.2%. Next, `CCN(CC)Cc1c(C(=O)N/N=C/c2ccco2)nnn1-c1nonc1N`: -14.3%; `C=CCOC(=O)/C(=C\c1cccc2ccccc12)NC(=O)c1ccccc1`: -9.44%.

For the molecule `CCN(CC)CCCC(C)NC(=O)c1cccc(S(=O)(=O)N2CCc3ccccc32)c1.Cl` (stereo not drawn), the “hERG current change (%, negative = inhibition) at 10uM” value is recorded as -58.5%. `CC(CN1CCOCC1)OC(=O)c1ccccc1Cl.Cl` (stereo not drawn): the “hERG current change (%, negative = inhibition) at 10uM” value was 12%. As for `O=C(NCCCN1CCCC1)c1ccc(CS(=O)(=O)c2c(Cl)cccc2Cl)o1`, the “hERG current change (%, negative = inhibition) at 10uM” value came out at -10.5%. As for `N#Cc1ccccc1N1CCN(C(=O)c2ccc(NC(=O)c3ccc(Br)o3)cc2)CC1`, the figure is -18.9%. Next, `Cc1ccc(-n2[nH]c(C)c(C=Nc3cc(C)ccn3)c2=O)cc1`: -1.12%; `COc1cc(-c2nnc3n(CCc4ccccc4)c(=O)c4ccccc4n23)cc(OC)c1OC`: -19.7%; `CC1CN(CCCCSc2ccc(Cl)cc2)CC(C)O1.O=C(O)C(=O)O` (stereo not drawn): -31.6%. Take `CCOC(=O)C1(CCc2ccccc2)CCN(C(=O)CN2C(=O)CSC2=O)CC1`: the “hERG current change (%, negative = inhibition) at 10uM” value was -23.3%.

Take `CNC(=O)OCCc1n(C)cc[n+]1C.[I-]`: the “hERG current change (%, negative = inhibition) at 10uM” value was 13.9%. Take `Cc1ccccc1NC(=O)C1CCN(C2=NS(=O)(=O)c3ccccc32)CC1`: the “hERG current change (%, negative = inhibition) at 10uM” value is -15.2%.

`COC(=O)C1=CN(CCOC23CC4CC(CC(C4)C2)C3)C=C(C(=O)OC)C1c1ccsc1`: the “hERG current change (%, negative = inhibition) at 10uM” value is on record as 10%.

`FC(F)(F)c1ccc(N2CCN(c3cc(-c4ccccc4)nc4ncnn34)CC2)nc1`: the “hERG current change (%, negative = inhibition) at 10uM” value is on record as -65.1%. Next, `COc1ccccc1Nc1nc(N)nc(CSC(=S)N2CCCCC2)n1`: 0.598%; `Cc1nc(C)c(-c2ccc(SCc3cccc(F)c3)nn2)s1`: -50.6%.

On to `CCOc1ccc2[nH]c3c(N4CCc5ccccc5C4)ncnc3c2c1`, for which the “hERG current change (%, negative = inhibition) at 10uM” value is recorded as 5.49%.

In the case of `CCOC(=O)N1CCN(C(=O)CCn2c(=S)[nH]c3cc(OCC)c(OCC)cc3c2=O)CC1`, the “hERG current change (%, negative = inhibition) at 10uM” value is reported as -7.21%. For the molecule `COc1ccc(-c2ccc(OC)cc2)cc1`, the “hERG current change (%, negative = inhibition) at 10uM” value was 7.51%.

In the case of `CSCCC(NS(=O)(=O)/C=C/c1ccccc1)C(=O)NCCc1ccc(S(N)(=O)=O)cc1` (stereo not drawn), the “hERG current change (%, negative = inhibition) at 10uM” value is recorded as 7.59%.

As for `c1ccc(COc2ccc(OCCn3cncn3)cc2)cc1`, the “hERG current change (%, negative = inhibition) at 10uM” value is listed as 4.65%.

Regarding `CC(=O)C1=C(O)C(=O)N(c2cccc(Br)c2)C1c1ccccc1Cl` (stereo not drawn), the “hERG current change (%, negative = inhibition) at 10uM” value is -4.7%. Next, `O=C(O)c1ccc(Oc2ccc(C(F)(F)F)cn2)cc1`: 17.5%; `CCN(CC)c1ccc2cc(C(N)=O)c(=O)oc2c1`: 9.31%. With `COC(=O)c1ccccc1S(=O)(=O)N1CCC(C(=O)OCc2ccc([N+](=O)[O-])cc2)CC1`, the “hERG current change (%, negative = inhibition) at 10uM” value is -57.1%.

For the molecule `Cc1oc(-c2ccccc2Cl)nc1CSCC(=O)N1CCCC1`, the “hERG current change (%, negative = inhibition) at 10uM” value worked out at -19.9%. As for `COc1ccccc1NC(=O)NCCN1CCN(c2cccc(Cl)c2)CC1`, the “hERG current change (%, negative = inhibition) at 10uM” value was -9.6%. Next, `c1ccc(Cn2c(SCc3nc4ccccc4s3)nnc2-c2ccco2)cc1`: -34.1%. Next, `O=[N+]([O-])CC(c1ccccc1)c1c[nH]c2ccccc12` (stereo not drawn): 10.6%; `COCCNC(=S)N1CCN(c2ccc(Cl)cc2)CC1`: -12.9%; `CCOC(=O)N1CCN(Cc2nc(-c3ccc(Cl)cc3)no2)CC1`: -30.6%. With `Cc1cc2c(NC(=O)CCCC(=O)O)cccc2nn1`, the “hERG current change (%, negative = inhibition) at 10uM” value was 13.6%. As for `Cn1nc(C(F)(F)F)c(-c2ccccc2)c1NC(=O)CSCC(=O)O`, the figure is 12.2%; as for `CC1CC(C)CN(CCCNC(=O)C2CCCN(c3ncnc4c3nc3n4CCCCC3)C2)C1` (stereo not drawn), -14.1%; as for `COc1ccccc1Oc1ccc2c(c1)C(=O)N(c1ccccc1)C2=O`, -3.59%. As for `Cc1cc(O)c(C=Nc2ccc(N3CCOCC3)cc2)c(C)c1Cl`, the figure is 18.5%; as for `Cc1ccc(N(CC(=O)N2CCN(c3ccc(F)cc3)CC2)S(=O)(=O)c2c(C)nn(C)c2C)cc1`, -65.8%.

For `O=C(O)C(=O)O.c1ccc(CN2CCN(CCOCCOc3ccc4c(c3)CCC4)CC2)cc1`, the “hERG current change (%, negative = inhibition) at 10uM” value is reported as -5.19%. As for `O=C(COC(=O)c1cc(S(=O)(=O)N2CCOCC2)ccc1F)Nc1ccc(Cl)cn1`, the figure is -37.4%. On to `COc1ccc(C2C3=C(CC(C)(C)CC3=O)Oc3ncn(Cc4ccco4)c(=N)c32)cc1` (stereo not drawn), for which the “hERG current change (%, negative = inhibition) at 10uM” value is recorded as -68.3%. Next, `O=C(C[n+]1ccn(-c2ccccc2)c1)c1ccc([N+](=O)[O-])cc1.[Br-]`: -61.3%; `CCN(CC)S(=O)(=O)c1ccc(N2CCOCC2)c(NC(=O)CC2OC(=O)c3ccccc32)c1` (stereo not drawn): -26%. Regarding `COc1ccc(C2c3ccc(O)cc3Oc3ncn(CCCO)c(=N)c32)cc1OC` (stereo not drawn), the “hERG current change (%, negative = inhibition) at 10uM” value was -6.28%. As for `O=C(Cc1ccccc1)Nc1ccc2oc(-c3ccncc3)nc2c1`, the figure is 0.815%.

On to `O=C(CSc1ccccn1)Nc1ccc2c(c1)oc1ccccc12`, for which the “hERG current change (%, negative = inhibition) at 10uM” value is listed as 12.8%.

Regarding `CCCc1ccc2oc(C(=O)N3CCC(COC)C3)c(C)c2c1` (stereo not drawn), the “hERG current change (%, negative = inhibition) at 10uM” value was -38.4%.

Turning to `CC1(C)CC(=O)C(C(c2ccc(Br)cc2)C2C(=O)CC(C)(C)CC2=O)C(=O)C1`, the “hERG current change (%, negative = inhibition) at 10uM” value came to 0.769%.

Turning to `Cc1ccccc1-c1ccc(Nc2ccc(N3CCOCC3)cc2)nn1`, the “hERG current change (%, negative = inhibition) at 10uM” value is listed as -76%.

For the origin of these results see article PMC4336329 (PLoS ONE, 2015).
